Reference: PubChem BioAssay AID1159580 (chemical genetic matrix, 2015)
In all, about 5,500 compounds went through this assay and about 2,000 (36%) were called active. Another 18% or so got no clear call; they are omitted. Cut-off read from the data, not from the text of the source: active = normalized growth mostly below about 0.91 (no sharp cut-off); inconclusive = no clear call, values can overlap the other calls; inactive = mostly above about 0.92. The list shows a part of the results.

Assay: chemical genetic growth profiling, strain panel (AID 1159580);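 note: tested at 20 µM; growth read once vehicle control cultures reached saturation at 30 °C; 1 = growth at the plate median or of vehicle wells; lower values mean less growth of the strain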
Details: S. cerevisiae deletion strains, growth OD

Measured: normalized growth

CNCCC(Oc1ccccc1C)c1ccccc1 (configuration not stated)
inactive: locus YAL040C, strain CLN3, active compounds read low 0.978 | locus YCL061C, strain MRC1 (second series), active compounds read low 0.995 | locus YDR150W, strain NUM1, active compounds read low 0.994 | locus YDR363W, strain ESC2, active compounds read low 0.968 | locus YER002W, strain NOP16, active compounds read low 0.995 | locus YMR263W, strain SAP30, active compounds read low 0.982 | locus YMR307W, strain GAS1, active compounds read low 0.971 | locus YNL128W, strain TEP1, active compounds read low 1.05 | locus YNL153C, strain GIM3, active compounds read low 0.984 | locus YNL175C, strain NOP13, active compounds read low 1.04 | locus YNL197C, strain WHI3, active compounds read low 1.02 | locus YNL224C, strain SQS1, active compounds read low 1.08 | locus YNL322C, strain KRE1, active compounds read low 0.96 | locus YOR083W, strain WHI5 (second series), active compounds read low 1 | locus YPL055C, strain LGE1, active compounds read low 0.984 | locus YPL241C, strain CIN2, active compounds read low 1

C/C(=N/NC(N)=S)c1csc(-c2ccccc2)n1
active: locus YHR030C, strain SLT2, active compounds read low 1.46 [resistant]
inactive: locus YAR019C, strain CDC15, active compounds read low 0.917 | locus YBL105C, strain PKC1, active compounds read low 0.947 | locus YBR135W, strain CKS1, active compounds read low 0.948 | locus YBR136W, strain MEC1, active compounds read low 0.941 | locus YBR160W, strain CDC28, active compounds read low 0.942 | locus YDL017W, strain CDC7, active compounds read low 0.962 | locus YDL028C, strain MPS1, active compounds read low 0.948 | locus YDL101C, strain DUN1, active compounds read low 0.931 | locus YDL108W, strain KIN28, active compounds read low 0.942 | locus YDL132W, strain cdc53, active compounds read low 0.942 | locus YDL214C, strain PRR2, active compounds read low 0.834 | locus YDR052C, strain DBF4, active compounds read low 0.944 | locus YDR054C, strain cdc34, active compounds read low 0.898 | locus YDR226W, strain ADK1, active compounds read low 0.961 | locus YDR477W, strain SNF1, active compounds read low 0.816 | locus YER123W, strain YCK3, active compounds read low 0.698 | locus YER133W, strain GLC7, active compounds read low 0.791 | locus YFL009W, strain cdc4, active compounds read low 0.913 | locus YFL029C, strain CAK1, active compounds read low 0.935 | locus YFR003C, strain YPI1, active compounds read low 0.948 | locus YFR019W, strain FAB1, active compounds read low 0.895 | locus YFR028C, strain CDC14, active compounds read low 0.936 | locus YGR040W, strain KSS1, active compounds read low 0.823 | locus YGR052W, strain FMP48, active compounds read low 0.96 | locus YGR092W, strain DBF2, active compounds read low 0.545 | locus YHR079C, strain IRE1, active compounds read low 0.663 | locus YHR082C, strain KSP1, active compounds read low 1.19 | locus YHR205W, strain SCH9, active compounds read low 0.978 | locus YIL147C, strain SLN1, active compounds read low 0.937 | locus YJL095W, strain BCK1, active compounds read low 0.993 | locus YJL128C, strain PBS2, active compounds read low 1.02 | locus YJL157C, strain FAR1, active compounds read low 0.802 | locus YJR016C, strain ILV3, active compounds read low 0.935 | locus YJR066W, strain TOR1 (second series), active compounds read low 0.625 | locus YJR066W, strain TOR1, active compounds read low 1.01 | locus YKL048C, strain ELM1, active compounds read low 0.948 | locus YKL067W, strain YNK1, active compounds read low 0.864 | locus YKL101W, strain HSL1, active compounds read low 0.886 | locus YKL193C, strain SDS22, active compounds read low 0.932 | locus YKL203C, strain TOR2, active compounds read low 0.852 | locus YLR113W, strain HOG1, active compounds read low 0.964 | locus YLR133W, strain CKI1, active compounds read low 0.863 | locus YLR403W, strain SFP1, active compounds read low 0.717 | locus YML070W, strain DAK1, active compounds read low 0.884 | locus YMR001C, strain CDC5, active compounds read low 0.935 | locus YMR205C, strain PFK2 (second series), active compounds read low 0.883 | locus YMR277W, strain FCP1, active compounds read low 0.914 | locus YNL006W, strain LST8, active compounds read low 0.949 | locus YNL020C, strain ARK1, active compounds read low 0.846 | locus YNL161W, strain CBK1, active compounds read low 0.925 | locus YNL183C, strain NPR1, active compounds read low 0.883 | locus YNL207W, strain RIO2, active compounds read low 0.931 | locus YNL222W, strain SSU72, active compounds read low 0.925 | locus YNL307C, strain MCK1 (second series), active compounds read low 0.754 | locus YOL078W, strain AVO1, active compounds read low 0.92 | locus YOL136C, strain PFK27, active compounds read low 0.837 | locus YOR061W, strain CKA2, active compounds read low 0.829 | locus YOR119C, strain RIO1, active compounds read low 0.823 | locus YOR231W, strain MKK1, active compounds read low 0.739 | locus YOR329C, strain SCD5, active compounds read low 0.943 | locus YPL031C, strain PHO85, active compounds read low 0.776 | locus YPL153C, strain RAD53, active compounds read low 0.789 | locus YPL204W, strain HRR25, active compounds read low 0.774 | locus YPL209C, strain IPL1, active compounds read low 0.945 | locus YPL256C, strain CLN2, active compounds read low 1.05 | locus YPR025C, strain CCL1, active compounds read low 0.95 | locus YPR106W, strain ISR1, active compounds read low 0.945 | locus YPR111W, strain DBF20, active compounds read low 0.968 | strain NNK1, active compounds read low 0.969 | strain TSCII, active compounds read low 0.914
